Assay results published in PubChem BioAssay (NCATS).
Several values for one entry are separate records, joined by “and”; a condition that tells them apart may be missing. Identical values can stand only once. Inconclusive results are not listed. A number with no mark means an inactive call. Activity calls are given as the source filed them. The call rests on the fitted dose curve; in most records, active means well fitted curve in the direction sought with a large enough effect; inconclusive means small, poorly fitted or top-dose-only effect, or another doubt; inactive means no such curve, though single readings can be large; an effect the other way counts as inactive or inconclusive. Bridge positions count the residues as written; N and C are the ends. Square brackets hold non-standard residues; d marks the D form. Peptide text beside a SMILES is read from it. * marks the point of attachment. ξ: configuration not given here. Octanoyl(6-Me) = CCC(C)CCCCC(=O)*; ξThr(3R) = C[C@@H](O)C(N)C(=O)O; dDab = NCC[C@@H](N)C(=O)O; Dab = NCC[C@H](N)C(=O)O

How the values were obtained:
[1] = Viability qHTS for spleen associated tyrosine kinase inhibitor (SYKi) drug resistant MV4-11 cells (AID 1963824); further: nearly all actives have a fitted effect of over 35% in size
Outline: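 CellTiter-Glo luminescence, read 10 min after reagent addition, reports viability after a 72 hr compound exposure. Cells are an MV4-11 line made resistant to SYK inhibition, seeded at 500 per well onto compound-containing plates.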

[2] = Quantitative highthroughput screen to assess conditional lethalithy of NOMO1 cells grown in RPMI1640 with untreated serum (RPMI+s) (AID 1963876); further: nearly all actives have a fitted effect of over 35% in size;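 on Viability: 100% = DMSO wells and 0% = empty wells without cells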
Outline: (§1)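 Each medium arm—HPLM with 10% dialyzed FBS, or RPMI1640 with 5 mM glucose and 10% untreated or dialyzed FBS—was screened against an 11-point, 3-fold compound titration for 48 h at 37 °C, with CellTiter-Glo luminescence as endpoint.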

[3] = Quantitative highthroughput screen to assess conditional lethalithy of NOMO1 cells grown in RPMI1640 with dialyzed fetal bovine serum (RPMI+ds) (AID 1963877); further: nearly all actives have a fitted effect of over 30% in size;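 on Viability: series mostly up to about 46 µM; 100% = DMSO control wells and 0% = empty wells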
Outline: as §1

[4] = Quantitative highthroughput screen to assess conditional lethalithy of NOMO1 cells grown in Human Plasma-Like Medium with dialyzed fetal bovine serum (HPLM+ds) (AID 1963878); further: nearly all actives have a fitted effect of over 35% in size;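 on Viability: 100% = DMSO wells and 0% = empty wells on each plate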
Outline: as §1

[5] = Quantitative highthroughput screen to assess conditional lethalithy of P12 Ichikawa cells grown in Human Plasma-Like Medium with dialyzed fetal bovine serum (HPLM+ds) (AID 1963879); settings: Potency: viability; further: nearly all actives have a fitted effect of over 35% in size; on Viability: series mostly up to about 46 µM
Outline: as §1

[6] = Quantitative highthroughput screen to assess conditional lethalithy of P12 Ichikawa cells grown in RPMI1640 with dialyzed fetal bovine serum (RPMI+ds) (AID 1963880); settings: Potency: P12-Ichikawa viability; further: nearly all actives have a fitted effect of over 35% in size;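 on Viability: 100% = DMSO wells and 0% = empty wells on each plate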
Outline: as §1

[7] = Quantitative highthroughput screen to assess conditional lethalithy of P12 Ichikawa cells grown in RPMI1640 with untreated serum (RPMI+s) (AID 1963881); settings: Potency: viability; further: nearly all actives have a fitted effect of over 35% in size;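 on Viability: series mostly up to about 46 µM; 100% = DMSO wells and 0% = empty wells without cells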
Outline: as §1

[8] = Quantitative highthroughput screen to assess conditional lethalithy of SEM cells grown in Human Plasma-Like Medium with dialyzed fetal bovine serum (HPLM+ds) (AID 1963882); further: nearly all actives have a fitted effect of over 35% in size; on Viability: series mostly up to about 46 µM
Outline: as §1

[9] = Quantitative highthroughput screen to assess conditional lethalithy of SEM cells grown in RPMI1640 with unreated serum (RPMI+s) (AID 1963883); further: nearly all actives have a fitted effect of over 35% in size;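 on Viability: 100% = DMSO wells and 0% = empty wells without cells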
Outline: as §1

[10] = Quantitative highthroughput screen to assess conditional lethalithy of SEM cells grown in RPMI1640 with dialyzed fetal bovine serum (RPMI+ds) (AID 1963884); further: nearly all actives have a fitted effect of over 35% in size;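 on Viability: series mostly up to about 46 µM; 100% = DMSO control wells and 0% = empty wells without cells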
Outline: as §1

[11] = Cellular viability qHTS for adrenocortical cancer (ACC) cell line SW-13 (AID 1963989); settings: SW-13 ACC cells viability, CellTiter-Glo, 48 h; activity (max response): stronger effect = lower value; further: nearly all actives have a fitted effect of over 65% in size;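 on activity (max response): cells grown in serum-free medium with ITS supplement; on the % scale 0 is the no-effect control and ±100 the full control effect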
Outline: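 SW-13 cells in ITS-supplemented serum-free DMEM were plated overnight, then exposed for 48 h at 37C to compound titrations (up to 46 uM final). Viability was read by CellTiter-Glo luminescence; four-parameter logistic fits gave IC50 and efficacy.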

[12] = Cellular viability qHTS for adrenocortical cancer (ACC) cell line NCI-H295R (AID 1963990); further: nearly all actives have a fitted effect of over 60% in size
Outline: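 Luminescent ATP read-out (CellTiter-Glo, 20 min RT) after 48 h drug exposure of NCI-H295R cells; a titration up to 46 uM final. Data normalized to doxorubicin (100% inhibition) and DMSO (0%); 4-parameter fit gives IC50, max response.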
Potency means the concentration at half of the fitted maximal effect.

SMILES	Potency [1]	Potency [2]	Potency [3]	Potency [4]	Potency [5]	Potency [6]	Potency [7]	Potency [8]	Potency [9]	Potency [10]	Potency [11]	Potency [12]	activity (max response) [11] [%]
C[C@@]12O[C@@H](C[C@]1(O)CO)n1c3ccccc3c3c4c(c5c6ccccc6n2c5c31)CNC4=O	7.4 nM (active)	1320 nM (active)	1320 nM (active)	833 nM (active)	935 nM (active)	833 nM (active)	662 nM (active)	166 nM (active)	46.9 nM (active)	105 nM (active)	2820 nM (active)	3980 nM (active)	
CCN(CC)Cc1ccc2cc(COC(=O)Nc3ccc(C(=O)NO)cc3)ccc2c1	206 nM (active) and 372 nM (active)	3720 nM (active)	3720 nM (active)	2960 nM (active)	2350 nM (active)	2350 nM (active)	2350 nM (active)	1660 nM (active)	2090 nM (active)	1870 nM (active)	2820 nM (active)	1780 nM (active)	
Cc1c(NC(=O)c2ccc(C(C)(C)C)cc2)cccc1-c1cn(C)c(=O)c(Nc2ccc(C(=O)N3CCOCC3)cc2)n1	11.4 µM (active) and 16.6 µM (active)	inactive	inactive	inactive	inactive	inactive	inactive	inactive	inactive	inactive		inactive	-3.65
Cc1ccc(C(=O)Nc2ccc(Oc3cc4cnn(C)c4cc3-c3cn[nH]c3)c(F)c2)c(=O)n1-c1ccc(F)cc1	4.7 nM (active)	8310 nM (active)	9330 nM (active)	7410 nM (active)	6600 nM (active)	7410 nM (active)	6600 nM (active)	295 nM (active)	467 nM (active)	234 nM (active)			-20.9
CCC(C)CCCCC(=O)N[C@@H](CCN)C(=O)NC(C(=O)N[C@H](CCN)C(=O)N[C@@H]1CCNC(=O)C([C@@H](C)O)NC(=O)[C@@H](CCN)NC(=O)[C@@H](CCN)NC(=O)[C@@H](CC(C)C)NC(=O)[C@H](Cc2ccccc2)NC(=O)[C@H](CCN)NC1=O)[C@@H](C)O (stereo partly drawn) ({Octanoyl(6-Me)}-[Dab][ξThr(3R)][dDab][dDab][Dab]F[dL][dDab][dDab][ξThr(3R)]; lactam 4-C)	inactive	inactive	inactive	inactive	inactive	inactive	inactive	inactive	inactive	inactive		inactive	3.16
Nc1nc(OCc2ccccc2)c2[nH]cnc2n1	20900 nM (active)	inactive	inactive	inactive	inactive	inactive	inactive	inactive	inactive	inactive		inactive	-9.18
CC(C)c1ccccc1Cc1cc(C(=O)Nc2ccc(S(=O)(=O)c3ccccc3C(C)(C)C)cc2)c(O)c(O)c1O	7420 nM (active)	inactive	inactive	inactive	inactive	inactive	inactive	inactive	inactive				
